The sequences below were run against POP5 (assay: pooled miR-30 sensor sort-seq; sequence = guide strand). Settings: shRNA.
Note: reference of the scale not given here.

Sequence | sensor-assay potency score (higher = more potent)
ATTAAATCTACTCTTAGCCAAG | -1.64
TTCTGCATCGAAGTAGCACTAT | -0.187
TGAATTAGGAACTTCTGACATG | -0.611
TATTAAATCTACTCTTAGCCAA | -0.331
TAACTGAGTACTCCATTTCAAG | -1.58
TACTGAATTAGGAACTTCTGAC | -0.267
TTCTTGTCACAGACTTCTGGAT | -0.854
TACAGAGTTCACAACCTGCAAC | -0.95
AAGATCAACAGCTGTCTCCTGT | 0.552
TTCATCAGTGCAGTTCTGCAAC | -0.521
TTGTTCTGTTCAACAAGTGGGC | -0.188

What follows are sequences tested against POU2F2 in the same assay as above. Settings: shRNA.

Sequence | sensor-assay potency score (higher = more potent)
TTGATCTTTGTACTGGGGCCAG | -0.786
TTCGGTGTCTGTGTGCTCTGAT | 0.743
TTTGTCTCGATGCTGGTCCTCT | -0.192
ATTTCTTTCGGTGTCTGTGTGC | -0.0405
TTGGTGTCGGTAGCAGGCCTGG | -1.3
TAGATTTGGTGTCGGTAGCAGG | -0.991
TTCGCTAGAAAACTCTTCTCTA | 0.465
TTTCGGTGTCTGTGTGCTCTGA | -0.406
TTAGTGTCTGGTCCATTTCTTT | -1.05
TTAGACATTCTTATTTCTGGAG | -0.093
TCTTCTTGCGTCTCCGGCCGGG | -0.79
TTGAGTTTGCACATGTTCTTGA | 1.05

What follows are sequences tested against PPARD in the same assay as above. Settings: shRNA.

Sequence | sensor-assay potency score (higher = more potent)
TTCTTCTTCTGAATCTTGCAGC | 0.0519
TAAGAAAGGAGGACAGACGTGG | 0.523
TAGCGTTGTGTGACATGCCCAG | 0.138
TTGAACTTGACAGCAAATTCAA | -0.881
TTCGGTCTTCTTGATCCGCTGC | 0.435
TTGCCGGTGAGGATGCTGCGGG | -0.839
TTGGAGATTGTTCAGACACTGA | -0.713
TTGACAGCAAATTCAAACTTAG | -0.865
TTGATCCGCTGCATCATCTGGG | -0.175
TTAAAGTTTCGTCAGTCTGTGT | -0.63
TTCTTCTGAATCTTGCAGCTGC | 0.468
TCGTACTCCAGCTTCATGCGGA | -0.0495

Each sequence was assayed against PPARGC1A in the same assay as above. Settings: shRNA.

Sequence | sensor-assay potency score (higher = more potent)
TTAGACTTGAAAAATTGCTTGC | 0.583
TTGACAAATACTCTTCGCTTTA | -1.03
TTTCTAGTTGTCTAGAGTCTTG | -1.22
TAGGTCTGCATAGTTAGACTTG | -0.55

Source: the OligoGym collection
